Experimental data published in PubChem BioAssay (NCI).
The panel holds about 83,000 compounds, 20% with a hit somewhere; the sample as a whole holds those more often.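 Step 1: grow cells in 96-well plates. Step 2: add test compound at a single concentration. Step 3: incubate 48 h. Step 4: record percent growth.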 Values without a mark were called inactive. The source made the active and inactive calls. How the source made its calls: active means growth percent below 10; inactive means the rest.

Experiments:
Test in all cases: NCI-60 one-dose screen, 48 h (100 = growth as untreated, 0 = no growth, -100 = all killed)
Details in all cases: 10 µM unless noted
[1] = test system: DU-145 prostate
[2] = test system: K-562 leukemia
[3] = test system: MALME-3M melanoma
[4] = test system: MDA-MB-231 breast
[5] = test system: RXF 393 renal
[6] = test system: SF-268 CNS
[7] = test system: SF-539 CNS
[8] = test system: M14 melanoma
[9] = test system: HCT-15 colon
[10] = test system: HT29 colon
[11] = test system: SNB-75 CNS
[12] = test system: SNB-19 CNS
[13] = test system: PC-3 prostate
[14] = test system: SK-MEL-5 melanoma
[15] = test system: UACC-62 melanoma
[16] = test system: LOX IMVI melanoma
[17] = test system: SK-MEL-28 melanoma
[18] = test system: SF-295 CNS
[19] = test system: UACC-257 melanoma
[20] = test system: U251 CNS

SMILES	growth [1] [%]	growth [2]	growth [3]	growth [4]	growth [5]	growth [6] [%]	growth [7] [%]	growth [8] [%]	growth [9]	growth [10] [%]	growth [11] [%]	growth [12] [%]	growth [13]	growth [14]	growth [15] [%]	growth [16]	growth [17] [%]	growth [18] [%]	growth [19]	growth [20] [%]
O=c1c2cccc3c(Nc4c(F)cccc4F)ccc(c32)c2nc3ccccc3n12	104	84.9%	93.8%	82.1%	116%	97.8	100	100	75.5%	93.4	80	103	84.5%	81.8%	86.9	86.9%	109	–	–	–
O=c1c2cccc3c(Nc4ccccn4)ccc(c32)c2nc3ccccc3n12	91.8	46.5%	86.3%	70.6%	108%	87.2	85.7	91	59.2%	64.6	78.6	89.9	64%	51.8%	64.3	69.6%	101	–	–	–
COc1ccc(C(=O)c2sc3nc4c(cc3c2N)CCCC4)cc1OC	62	10.9%	63%	46.3%	31.6%	63.9	–	–	31.2%	19	49.3	71.3	50.8%	-11.4% (active)	36.2	–	47.3	28.6	79.6%	39.9
O=S(=O)(NCCCNc1cc(-c2cn(-c3ccccc3)nc2-c2cccc(O)c2)ccn1)c1ccccc1	53.7	1.96% (active)	37.2%	9.24% (active)	36.7%	52.8	–	46.2	9.91% (active)	14.8	51	77.5	21.5%	15.4%	50.1	17%	–	11	–	41.3
COc1ccc(C2Nc3ccccc3-n3cccc32)cc1 (stereo not drawn)	111	105%	100%	78.7%	111%	98.7	–	99.3	–	108	105	97.8	71.7%	93.1%	81.9	97.3%	106	92.4	98.9%	98
O=c1ccc2cc3ccccc3cc2[nH]1	100	57.6%	112%	101%	93.7%	75.5	–	101	–	101	82.2	104	105%	80.8%	66.4	102%	124	95.4	96.5%	95.5
COc1ccc(C(=O)/C=C/c2c[n+](=O)c3ccc(F)cc3n2[O-])cc1	110	102%	90.9%	106%	129%	96.8	–	–	101%	106	106	103	104%	111%	92.1	94.2%	111	102	106%	95.1
CCCCCCCCSC1=CC(=O)C(OC)=C(OC)C1=O	68.5	3.59% (active)	-53.4% (active)	24.2%	-69.7% (active)	43.6	–	26.6	–	35.4	75.7	79.3	-13.9% (active)	4.84% (active)	42.9	-48.7% (active)	72.4	74.1	-35.3% (active)	42.5
COCCCNc1nc(NC(=O)c2ccc(F)cc2C)cc(-c2cccnc2)n1	110	104%	107%	81.1%	99.5%	104	–	–	109%	105	91.7	89.9	95.9%	104%	85.7	112%	107	104	84.1%	87.6
